Test results taken from publication PMC7819943, “Rice protein-binding microarrays: a tool to detect cis-acting elements near promoter regions in rice”.
In all, about 39,000 sequences were measured (“fluorescence intensity (a.u.)”: median about 4,300, highest 2% from about 39,000 on). Shown is part of a subset that was picked to be rich in the highest values.

These sequences were tested against T1, OsSMF1 (Oryza sativa, UniProt Q6ZLB0 1-436) (assay: protein-binding microarray (RPBM); PBS, 2% BSA, 51.3 ng/ul salmon testes DNA, 50 uM zinc acetate, 200 nM TF, 25 C, 1 h; high values mean tight binding). Settings: protein: recombinant; tags: N-terminal polyhistidine and DsRed monomer fusion (pET32a); chain copies: 2; label: CyDye5-dUTP incorporated in the synthesized complementary strand; 3' TTTTT single-stranded linker to array surface; dsDNA, one strand shown.
T1 sequence: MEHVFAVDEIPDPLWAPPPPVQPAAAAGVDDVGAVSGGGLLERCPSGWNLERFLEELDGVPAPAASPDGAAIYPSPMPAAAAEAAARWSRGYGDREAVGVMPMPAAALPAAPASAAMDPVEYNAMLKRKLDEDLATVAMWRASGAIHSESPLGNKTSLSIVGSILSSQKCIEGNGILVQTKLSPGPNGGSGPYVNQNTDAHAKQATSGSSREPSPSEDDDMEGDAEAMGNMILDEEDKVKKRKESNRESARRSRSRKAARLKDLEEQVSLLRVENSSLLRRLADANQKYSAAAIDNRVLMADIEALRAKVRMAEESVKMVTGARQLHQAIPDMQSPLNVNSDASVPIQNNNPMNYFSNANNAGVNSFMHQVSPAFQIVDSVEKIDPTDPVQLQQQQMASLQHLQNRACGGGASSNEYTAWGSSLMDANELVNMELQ
In short: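 Ni–NTA purification followed expression in E. coli BL21-CodonPlus of transcription factors fused N-terminally to a polyhistidine tag and DsRed. At 200 nM in PBS with 2% BSA, salmon testes DNA and 50 µM zinc acetate, the protein was incubated for 1 h at 25 °C with a custom Agilent array that had been primer-extended with Cy5-dUTP and blocked with 2% BSA. After washing, the array was read on an Axon 4000B scanner. The binding signal is per-feature fluorescence intensity in arbitrary units.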

Compared with “AGTTGACGTGGCATACTGACACGTGGGCCCCATGTGGGTTCGGAGTCACCTAGTGCAG”, “AAACGTAATCTAATAACAAAACAAATTACAGAACTGTAAACGGAGTCACCTAGTGCAG” is lower in binding signal: 24900 fluorescence intensity (a.u.) for the first, 11100 fluorescence intensity (a.u.) for the second.

Compared with “ATCCACCGCTGAGTCCCAGACGAGCGAGGGCCAGATCATCCGGAGTCACCTAGTGCAG”, “TGTAGGTATAAGAGTGAGTTGGTGAATTATAGGGTAGACTCGGAGTCACCTAGTGCAG” is higher in binding signal: 3410 fluorescence intensity (a.u.) for the first, 7410 fluorescence intensity (a.u.) for the second.

Compared with “TAGAAAGTGCCCAATTAGTATAGGTATAGATAGATAGACTCGGAGTCACCTAGTGCAG”, “GCATTATATTAGTAGGTCGTGTATTATATTAGTAGGTACTCGGAGTCACCTAGTGCAG” is lower in binding signal: 51000 fluorescence intensity (a.u.) for the first, 4260 fluorescence intensity (a.u.) for the second.

Compared with “ATTACATACTAATTACATATGTAAGTGAGGTGTAACTACTCGGAGTCACCTAGTGCAG”, “GGCAATCATCTTGAAGCATATCAACCCAACCTGATGTTGTCGGAGTCACCTAGTGCAG” is higher in binding signal: 4160 fluorescence intensity (a.u.) for the first, 28100 fluorescence intensity (a.u.) for the second.

First: TTGTTAATTACCGCGATTGATGTCGAGCTTGCATTTTGATCGGAGTCACCTAGTGCAG
Second: TTATTGCAAAATAGAAGGATGACGCCACGACGGCCGCTGCCGGAGTCACCTAGTGCAG
The binding signal of the first is higher: 3540 fluorescence intensity (a.u.) for the first, 3330 fluorescence intensity (a.u.) for the second.

First: TTACATACTGTATCATACTGACGTCAACGTATAATATTCCCGGAGTCACCTAGTGCAG
Second: CTATACTATTAATATATGGTCTCATCTGTCATACATATATCGGAGTCACCTAGTGCAG
The binding signal of the first is higher: 8340 fluorescence intensity (a.u.) for the first, 3830 fluorescence intensity (a.u.) for the second.

Going from “TCTGTTAGTGTCATACTGTCATCGACATATAATATTCCCTCGGAGTCACCTAGTGCAG” to “GCGCTTGCGCCTGACCGCCGCGTGACGACATGTTGTCACCCGGAGTCACCTAGTGCAG”, the binding signal falls from 42500 fluorescence intensity (a.u.) to 6800 fluorescence intensity (a.u.).

First: CGGTGACGACCACCCCACCTCACGATCCAACGGCCAATACCGGAGTCACCTAGTGCAG
Second: ACATGCAAAGATGCCACATCATCATCCACTATCACTAATTCGGAGTCACCTAGTGCAG
The binding signal of the first is lower: 4080 fluorescence intensity (a.u.) for the first, 17600 fluorescence intensity (a.u.) for the second.

Compared with “TCTTTGGATATAAAGCAACTACAATTTCAAAGGTAACCAACGGAGTCACCTAGTGCAG”, “AGAAGGTTGGAATTTAGTAAGTTGCAGTTACAAATTCAAGCGGAGTCACCTAGTGCAG” is higher in binding signal: 3460 fluorescence intensity (a.u.) for the first, 53200 fluorescence intensity (a.u.) for the second.

Compared with “GAATTACAAGGATGGTAAGGTTTGGTCTTTCAAAGTCTTACGGAGTCACCTAGTGCAG”, “AACAAGTGTGTTGGTGGTGGTGGAAGTTGTTACAGAATTGCGGAGTCACCTAGTGCAG” is lower in binding signal: 40100 fluorescence intensity (a.u.) for the first, 3470 fluorescence intensity (a.u.) for the second.

First: AAAATTGTTCAAAGGATGGCGTAACTTTGGCGTGGAATTACGGAGTCACCTAGTGCAG
Second: TCACTCAAATTTACAGTGCATTTTCTTGTAAGTTACAGTGCGGAGTCACCTAGTGCAG
The binding signal of the first is lower: 3180 fluorescence intensity (a.u.) for the first, 4800 fluorescence intensity (a.u.) for the second.

First: AAGTTATAACCCACTACATACAAAGATACCACGTCATCATCGGAGTCACCTAGTGCAG
Second: CATCAGATGCGCCCATCGCTTGAAGGAGAGACGCCGAGACCGGAGTCACCTAGTGCAG
The binding signal of the first is lower: 15900 fluorescence intensity (a.u.) for the first, 27300 fluorescence intensity (a.u.) for the second.

Going from “GCAGTCTTGTAGTCTCGTGCACCAATCGTCGCGCCGCGGCCGGAGTCACCTAGTGCAG” to “GCACCTTGAATGAATTATCTAGCAAAGCCAGCGTAGACGTCGGAGTCACCTAGTGCAG”, the binding signal rises from 22300 fluorescence intensity (a.u.) to 30200 fluorescence intensity (a.u.).

First: TGTGTACGTCACATCCTAATTAACATCAACTTGATAAAATCGGAGTCACCTAGTGCAG
Second: TGGGTCCCTCCATGCTGAGTCAGCTTGTCAATCGGGTCAACGGAGTCACCTAGTGCAG
The binding signal of the first is lower: 7900 fluorescence intensity (a.u.) for the first, 21900 fluorescence intensity (a.u.) for the second.

Going from “GCCTAACCCTAACCCTAGCCGCCACCGCTCAACCGCCTCCCGGAGTCACCTAGTGCAG” to “TGGCTCCCACGTTAACTTAGCCGCCACGTCAGCTAAAACCCGGAGTCACCTAGTGCAG”, the binding signal falls from 65100 fluorescence intensity (a.u.) to 46600 fluorescence intensity (a.u.).

Going from “ACACGCCACGCCGCCACCTCCACTTCGTTAACCCTTCTCCCGGAGTCACCTAGTGCAG” to “ACCGCCGGTCCACTCACCCCTAACCCTAGCCGCTGCCGCCCGGAGTCACCTAGTGCAG”, the binding signal falls from 5410 fluorescence intensity (a.u.) to 4020 fluorescence intensity (a.u.).

Compared with “AAGCCTAAAACCTCCCCATCCACGTCACCCATCCTCCTCCCGGAGTCACCTAGTGCAG”, “GGGCTCCCTCCACCGCCGCCTCCGCCACCGCCTCGCCGCCCGGAGTCACCTAGTGCAG” is lower in binding signal: 22300 fluorescence intensity (a.u.) for the first, 3150 fluorescence intensity (a.u.) for the second.

Compared with “GACGACTGCTGGTACACGGACATGAGGCTGCAGCCGACGACGGAGTCACCTAGTGCAG”, “GCCACGCCCAACCCGTGTCACTGTCACGTGGGCCCCACCCCGGAGTCACCTAGTGCAG” is higher in binding signal: 3480 fluorescence intensity (a.u.) for the first, 7720 fluorescence intensity (a.u.) for the second.

Compared with “CAACCAATCAATCACATACGTGGACAACTGCAGAAAATGCCGGAGTCACCTAGTGCAG”, “ACTGCCGGTTCAACTGCTCCACGGCTCCACTCCACGCATCCGGAGTCACCTAGTGCAG” is higher in binding signal: 5610 fluorescence intensity (a.u.) for the first, 43300 fluorescence intensity (a.u.) for the second.

Going from “ATCGCGCATCCACTCCACACCACACGCTTCACTGGTTCCGCGGAGTCACCTAGTGCAG” to “CGGCTCCGCCGCACTTGCTCGGCCGTCCACGCCGGCACGGCGGAGTCACCTAGTGCAG”, the binding signal falls from 3870 fluorescence intensity (a.u.) to 3640 fluorescence intensity (a.u.).

Compared with “ACTATGGATATCTGTTTTAGCTGACATGGCATCCTACTCACGGAGTCACCTAGTGCAG”, “ACCACTGTTTGTGGAGTGTGTGCACACACCACCTCCGATGCGGAGTCACCTAGTGCAG” is lower in binding signal: 8140 fluorescence intensity (a.u.) for the first, 3810 fluorescence intensity (a.u.) for the second.

With “ATTCACTGATAATAGAGACCCACACGTTAGTATTGGAGTACGGAGTCACCTAGTGCAG” the binding signal was 3140 fluorescence intensity (a.u.).
